This is a sample that favours compounds with a hit; in the whole collection about 4.7% have one here.
DRD3 agonist – activates the human D3 dopamine receptor | D3R DiscoveRx beta-arrestin cells, luminescence, 90 min | max activation, % | actives 0.58% (n = 410,000) | AID 652048; in the data active = max activation above about 30%; note: 0% is about no effect
Target sequence (P35462 whole entry, looked up): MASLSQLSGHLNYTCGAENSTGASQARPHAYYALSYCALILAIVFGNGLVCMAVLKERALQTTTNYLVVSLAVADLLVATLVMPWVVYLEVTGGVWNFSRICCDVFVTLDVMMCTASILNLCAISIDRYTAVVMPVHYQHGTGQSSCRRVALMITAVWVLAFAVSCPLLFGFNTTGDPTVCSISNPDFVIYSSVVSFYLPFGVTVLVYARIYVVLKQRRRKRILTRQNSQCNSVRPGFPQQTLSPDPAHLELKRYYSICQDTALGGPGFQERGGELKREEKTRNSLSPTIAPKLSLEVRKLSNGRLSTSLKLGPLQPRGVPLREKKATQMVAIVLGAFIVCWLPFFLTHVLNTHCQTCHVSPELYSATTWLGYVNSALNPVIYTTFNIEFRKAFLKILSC
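Agonist mode: compounds and dopamine controls were applied to plated cells for 90 min at 37 degrees C after an overnight attachment at 1500 cells/well. Luminescent read-out followed 30 - 60 minutes at room temperature with DiscoveRx detection reagent.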
HepG2 tox – counter-screen for TGF-b inhibitors: cytotoxicity in HepG2 cells | HepG2 CAGA-GFP viability, ATP luminescence, 18 h | actives 0.76% (n = 410,000) | AID 588856 | Potency, µM (doses to about 46.1 µM), for inactives: at the top dose activity change, negative = cytotoxicity, most hits filed as cytotoxic; note: potency is the fitted concentration of half-maximal effect
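HepG2 CAGA-GFP cells (1000/well, DMEM with 1% FBS) received compound, then TGF-beta at 500 pg/mL final, and were incubated 18 hours at 37 degrees C. Viability was read by CellTiter-Glo luminescence. Media-only wells were set as complete cell-killing and DMSO as no toxicity.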
S2 tox – cell viability loss in ATXN counter-screen; S2 cells (HEK-293 line with an ATXN2-luciferase reporter) viability, CellTiter-Fluor protease fluorescence, 24 h; Potency, µM (highest dose often 56.7 µM), hits mostly cytotoxic; actives 0.49% (n = 400,000); note: potency is the fitted concentration of half-maximal effect; nearly all actives have a fitted effect of over 40% in size
ATXN2 expr inh – ATXN2 expression inhibition. Potency, µM (doses to about 57 µM), for the others: top-dose activity change, negative = inhibition, hits mostly inhibitors. AID 1745845. HEK-293 ATXN2-luciferase reporter, luminescence, 24 h. actives 0.72% (n = 360,000); note: potency is the fitted concentration of half-maximal effect; % is set by controls: 0 for no effect and ±100 for the full control effect; nearly all actives have a fitted effect of over 55% in size
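qHTS (up to 57 uM final) was run with 24 h compound exposure of reporter cells at 37 °C. Each well was multiplexed: SteadyGlo luminescence measured ATXN2-luciferase expression after a fluorogenic Gly-Phe-AFC viability readout (25 uM final).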
D3 antag – blocks the human D3 dopamine receptor; D3R cells, DiscoveRx beta-arrestin luminescence, antagonist mode; hits give low values; P35462; actives 2.5% (n = 360,000); max response, negative = inhibition, %; in the data active = max response below about -50%; inconclusive = no clear call, values can overlap the other calls; note: % is set by controls: 0 for no effect and ±100 for the full control effect
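Cells plated overnight at 1500 cells/well, then exposed to library compounds with dopamine controls for 90 minutes at 37 degrees C. DiscoveRx reagent added for 30–60 minutes at room temperature; luminescence read, quantitative HTS format.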
TGFb SMAD3 inh – TGF-b pathway inhibition | HepG2 CAGA-GFP TGF-b/SMAD3 reporter, GFP fluorescence, 18 h; TGF-beta stimulated, 500 pg/mL final | Potency, µM (top dose mostly 46.1 µM), without a hit: top-dose activity, negative = inhibition, actives largely listed as inhibitors | actives 1.2% (n = 410,000) | AID 588855; note: potency is the fitted concentration of half-maximal effect; % is set by controls: 0 for no effect and ±100 for the full control effect; nearly all actives have a fitted effect of over 65% in size
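Inhibition was scored as loss of TGF-beta-induced (500 pg/mL final, 18 hours, 37 degrees C) GFP in HEPG2 cells carrying a CAGA-GFP reporter, in DMEM with 1% FBS. Well GFP was summed per cell; Activity was normalised to unstimulated and stimulated DMSO wells, then concentration-response fitting.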
* hit, by the source's call; i = inactive; ? = inconclusive; . = not tested or not shown; ! = not active in a repeat. Unless noted, calls come from the whole dose curve; as a rule, active = well fitted curve in the direction sought with a large enough effect; inconclusive = small, poorly fitted or top-dose-only effect, or another doubt; inactive = no such curve, though single readings can be large; an effect the other way counts as inactive or inconclusive.

SMILES	DRD3 agonist	HepG2 tox	S2 tox	ATXN2 expr inh	D3 antag	TGFb SMAD3 inh
Cc1cc(NS(=O)(=O)c2ccc(NC(=O)C(C(C)C)N3C(=O)c4ccccc4C3=O)cc2)nc(C)n1 (stereo unspecified)	-6	-3%	i	1%	-75*	3%
O=[N+]([O-])c1cccc(OCCN2CCC(Cc3ccccc3)CC2)c1	-21	-31%	i	-25%	-102*	-17%
Cc1cnc2ccc3ccccc3c2c1C	.	-2%	.	.	.	-17%
COc1ccccc1NC(=O)Nc1nc(C(N)Cc2ccc(C(F)(F)F)cc2)cs1 (stereo unspecified)	4	20µM*	.	-1%	15	?
CN1CCN(c2nc(-c3ccc(Cl)s3)cs2)CC1	11	-73%	i	13%	11	0%
COc1ccc(C(CNC(=O)c2cc3c(s2)CCC(C)C3)N2CCCC2)cc1 (stereo unspecified)	-24	-43%	?	?	-105*	-24%
COCC1CCCN(Cc2ccc3c(c2)CN(C(=O)c2ccc(-c4ccc(C)o4)cc2)CCO3)C1 (stereo unspecified)	.	.	i	.	.	.
CCOC(=O)c1cc(OC(=O)c2cccc(F)c2)n(-c2ccccc2)n1	3	-8%	i	-5%	.	0%
C(=Nc1cccnc1)c1ccnc2ccccc12	.	-2%	.	.	.	-6%
CCOC(=O)c1c(NC(=O)CSc2nncs2)sc(C)c1-c1ccccc1	6	0%	i	-6%	10	11µM*
CCc1ccc2oc(-c3ccc(C)c(NC(=O)COc4ccc(Cl)cc4)c3)nc2c1	.	-1%	.	.	.	-1%
C=CCc1c(C)nc(C)nc1N/N=C/c1ccc([N+](=O)[O-])cc1	-1	-8%	i	-9%	?	-2%
CC(C)(C)Nc1nc(NN)nc(NC(C)(C)C)n1	-15	-5%	i	-37%	-80*	?
CCN(CC)S(=O)(=O)c1cccc(C(=O)N/N=C(\C)c2ccc(O)cc2O)c1	0	-29%	.	2.4µM*	5	21%
N#CCCN(Cc1ccccc1)C(CCc1ccccc1)C(=O)NC1CCCCC1 (stereo unspecified)	-8	-34%	?	?	6	13µM*
CC1(C)[C@H]2CC[C@]3(C)[C@@H](C(=O)C=C4[C@@H]5C[C@@](C)(C(=O)O)CC[C@]5(C)CC[C@]43C)[C@@]2(C)CC[C@@H]1O	.	.	.	0%	.	.
Cc1cccc(CN2CCN(Cc3ccco3)CC2)c1	-5	18%	?	.	0	6%
Cc1ccc(C(C[N+](=O)[O-])Sc2ccc(N)cc2)cc1 (stereo unspecified)	10	13µM*	?	?	6	11µM*
CCCCNC1=CC(=O)C(NCCCC)=CC1=O	7	-1%	?	-19%	-13	-10%
CCN(Cc1ccccc1)S(=O)(=O)c1cc(C(=O)Nc2cc(Cl)cc(Cl)c2)ccc1F	0	-37%	.	.	.	5µM*
CC(C)c1ccc2[nH]c(O)c(N=NC(=S)NCCc3ccccc3)c2c1	0	-39%	?	.	-11	?
Cc1cc(C)c(OCCNC(=O)c2ccccc2Sc2ccccc2C#N)c(C)c1	-5	-28%	i	-22%	0	-25%
O=C(CN1CCN(Cc2ccc(F)cc2Cl)S1(=O)=O)Nc1ccc(F)cc1	-9	-24%	.	.	.	?
CC1(C(=O)NCc2ccccc2)CN(S(C)(=O)=O)CC(=O)N1CCc1ccccc1F (stereo unspecified)	4	.	.	.	4	.
Cc1ccc(F)c(C2C3C=CCC(c4ccccc4)C3C(=O)N2Cc2ccccc2)c1 (stereo unspecified)	.	-60%	.	.	.	13µM*
SMILES	DRD3 agonist	HepG2 tox	S2 tox	ATXN2 expr inh	D3 antag	TGFb SMAD3 inh
COc1ccc(OC)c(CCNC(=O)c2cc3cccc4c3n2CC(C)S4)c1 (stereo unspecified)	6	-35%	.	.	.	0%
O=C(CCl)Nc1cccc(S(=O)(=O)NC2=NCCCCC2)c1	-4	11µM*	.	.	-6	?
Cc1ccc(NC(=O)CN2CCc3ccccc3C2)cc1F	-36	-1%	i	1%	-85*	-9%
CC1(C)OC(=O)N(c2ccccc2)C12C=Cc1c(ccc3ccccc13)O2 (stereo unspecified)	2	-41%	i	2%	21	-27%
COc1cc(C(C)=O)ccc1Oc1ncnc2c1cnn2-c1ccccc1	36*	-1%	i	7%	8	-1%
CC(=O)O[C@]1(C(C)=O)CC[C@H]2[C@@H]3C=C(Cl)C4=CC(=O)[C@@H]5C[C@@H]5[C@]4(C)[C@H]3CC[C@@]21C	14	-37%	?	?	-85*!	?
Cc1ccc(C(NC(=O)C2CCN(CCCOc3ccccc3)CC2)c2ccccn2)cc1 (stereo unspecified)	-12	-22%	?	-6%	-115*	-3%
CCN1CCN(Cc2ccc(NC(=O)c3ccc(C)c(NC(=O)c4csc(-c5ccncc5)n4)c3)cc2C(F)(F)F)CC1	-21	16µM*	?	0%	-26	?
Cn1nnnc1Sc1ncnc2scc(-c3cccc(C(F)(F)F)c3)c12	.	-112%	16µM*	14µM*	.	?
COc1ccc(Br)cc1CNC(=O)C1COc2ccccc2C1 (stereo unspecified)	-14	-13%	i	12%	.	-13%
CC1(C)S[C@@H]2[C@H](NC(=O)C(C(=O)O)c3ccsc3)C(=O)N2[C@H]1C(=O)O (stereo partly specified)	4	.	i	.	.	.
O=C(c1ccccc1)c1ccc(OCCCN2CCCC2)cc1	-14	16µM*	i	14%	-6	2%
CC(=O)c1ccc(NC(=O)c2ccc3c(c2)N(Cc2cccc(Cl)c2)C(=O)c2ccccc2S3(=O)=O)cc1	-2	-1%	?	7%	.	-3%
CC1(Cc2ccc3c(c2)OCO3)C(=O)Nc2ccc(-c3cccc(C(F)(F)F)c3)cc21 (stereo unspecified)	16	18µM*	?	?	21	?
